# Source: paper PMC4081100, “A DNA-binding-site landscape and regulatory network analysis for NAC transcription factors in Arabidopsis thaliana”
# Legend:
# Experiment in all cases: universal protein binding microarray (PBM); transcription factors of Arabidopsis thaliana; high values mean tight binding
# [1] = biological target: T1, GST-ANAC092(1-176) (Arabidopsis thaliana, UniProt Q9FKA0 1-176); conditions: protein: recombinant; tags: GST; chain copies: 2; dsDNA, one strand shown
# T1 sequence: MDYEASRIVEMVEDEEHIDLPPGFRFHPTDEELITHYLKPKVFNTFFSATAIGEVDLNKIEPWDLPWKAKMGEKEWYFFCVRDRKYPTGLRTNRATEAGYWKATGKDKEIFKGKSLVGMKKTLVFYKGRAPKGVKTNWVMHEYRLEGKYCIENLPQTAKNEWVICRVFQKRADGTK
# Method in brief: (§1)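 Each value is a normalised enrichment score (E-score) describing binding. The GST-tagged proteins, NAC-domain, full-length or DNA-binding-domain, were induced in cells (zinc-finger proteins with zinc acetate added) and purified on glutathione–Sepharose 4B. They were applied at 200 to 500 nM final, in duplicate, to double-stranded custom all-10-mer Agilent 4 × 180K arrays, and gapped and ungapped 8-mers were scored.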
# [2] = biological target: T2, GST-ANAC019 NAC domain (Arabidopsis thaliana, UniProt Q9C932 14-162); conditions: protein: recombinant; tags: GST; chain copies: 2; dsDNA, one strand shown
# T2 sequence: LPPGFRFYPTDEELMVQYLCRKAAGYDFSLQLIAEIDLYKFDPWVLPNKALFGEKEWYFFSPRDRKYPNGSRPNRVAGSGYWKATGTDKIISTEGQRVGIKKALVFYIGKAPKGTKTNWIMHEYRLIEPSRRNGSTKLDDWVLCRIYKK
# Method in brief: as §1
# [3] = biological target: T3, GST-ANAC055(1-171) (Arabidopsis thaliana, UniProt Q9LDY8 1-171); conditions: protein: recombinant; tags: GST; chain copies: 2; dsDNA, one strand shown
# T3 sequence: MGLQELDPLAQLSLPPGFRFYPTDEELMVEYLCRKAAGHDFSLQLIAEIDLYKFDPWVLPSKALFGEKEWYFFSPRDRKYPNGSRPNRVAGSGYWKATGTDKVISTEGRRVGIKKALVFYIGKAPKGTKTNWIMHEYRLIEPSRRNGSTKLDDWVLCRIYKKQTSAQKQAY
# Method in brief: as §1
# [4] = biological target: T4, GST-ANAC092(1-285) full length (Arabidopsis thaliana, UniProt Q9FKA0 1-285); conditions: protein: recombinant; tags: GST; chain copies: 2; dsDNA, one strand shown
# T4 sequence: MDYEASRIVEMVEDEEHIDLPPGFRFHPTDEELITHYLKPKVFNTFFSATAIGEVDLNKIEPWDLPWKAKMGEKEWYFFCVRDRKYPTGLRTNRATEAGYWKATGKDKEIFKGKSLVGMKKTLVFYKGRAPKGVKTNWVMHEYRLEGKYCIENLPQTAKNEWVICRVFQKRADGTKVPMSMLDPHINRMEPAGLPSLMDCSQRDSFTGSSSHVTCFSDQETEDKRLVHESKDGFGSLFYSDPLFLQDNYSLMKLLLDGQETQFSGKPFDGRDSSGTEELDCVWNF
# Method in brief: as §1
# [5] = biological target: T5, GST-NAP(1-166) (Arabidopsis thaliana, UniProt O49255 1-166); conditions: protein: recombinant; tags: GST; chain copies: 2; dsDNA, one strand shown
# T5 sequence: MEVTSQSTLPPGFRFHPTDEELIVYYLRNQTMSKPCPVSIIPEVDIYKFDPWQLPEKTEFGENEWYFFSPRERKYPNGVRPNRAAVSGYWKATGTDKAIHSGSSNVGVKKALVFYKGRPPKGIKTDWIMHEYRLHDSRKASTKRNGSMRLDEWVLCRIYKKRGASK
# Method in brief: as §1
# [6] = biological target: T6, GST-NST2(1-184) (Arabidopsis thaliana, UniProt Q9M274 1-184); conditions: protein: recombinant; tags: GST; chain copies: 2; dsDNA, one strand shown
# T6 sequence: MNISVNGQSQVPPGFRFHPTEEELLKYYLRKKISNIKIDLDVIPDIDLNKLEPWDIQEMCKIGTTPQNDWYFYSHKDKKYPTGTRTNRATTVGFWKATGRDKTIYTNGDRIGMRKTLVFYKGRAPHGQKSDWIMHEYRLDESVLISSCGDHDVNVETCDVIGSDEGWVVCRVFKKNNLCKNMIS
# Method in brief: as §1
# [7] = biological target: T7, GST-SND1(1-203) (Arabidopsis thaliana, UniProt Q9LPI7 1-203); conditions: protein: recombinant; tags: GST; chain copies: 2; dsDNA, one strand shown
# T7 sequence: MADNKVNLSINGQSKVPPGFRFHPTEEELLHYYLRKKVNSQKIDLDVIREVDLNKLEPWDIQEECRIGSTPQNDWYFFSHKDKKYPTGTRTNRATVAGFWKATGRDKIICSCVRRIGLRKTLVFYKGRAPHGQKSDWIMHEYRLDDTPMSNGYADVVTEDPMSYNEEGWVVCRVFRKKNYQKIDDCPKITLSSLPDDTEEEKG
# Method in brief: as §1
# [8] = biological target: GST-NTL6(1-168) (Arabidopsis thaliana, UniProt Q9SCK6 1-168); conditions: protein: recombinant; tags: GST; chain copies: 2; dsDNA, one strand shown
# Method in brief: as §1
# [9] = biological target: T8, GST-NTL8 NAC domain (Arabidopsis thaliana, UniProt Q9XIN7 14-156); conditions: protein: recombinant; tags: GST; chain copies: 2; dsDNA, one strand shown
# T8 sequence: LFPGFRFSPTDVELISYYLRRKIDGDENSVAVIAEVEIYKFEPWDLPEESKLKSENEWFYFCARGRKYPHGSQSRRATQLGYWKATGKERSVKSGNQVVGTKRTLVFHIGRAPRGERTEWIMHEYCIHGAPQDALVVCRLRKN
# Method in brief: as §1
# [10] = biological target: T9, GST-ATAF1 NAC domain (Arabidopsis thaliana, UniProt Q39013 7-158); conditions: protein: recombinant; tags: GST; chain copies: 2; dsDNA, one strand shown
# T9 sequence: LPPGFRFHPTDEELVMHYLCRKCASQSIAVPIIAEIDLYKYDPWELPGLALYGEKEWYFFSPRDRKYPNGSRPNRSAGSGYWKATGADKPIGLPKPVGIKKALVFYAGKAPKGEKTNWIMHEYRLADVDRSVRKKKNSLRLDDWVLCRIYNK
# Method in brief: as §1
# [11] = biological target: T10, GST-VND3 NAC domain (Arabidopsis thaliana, UniProt Q9FH59 12-162); conditions: protein: recombinant; tags: GST; chain copies: 2; dsDNA, one strand shown
# T10 sequence: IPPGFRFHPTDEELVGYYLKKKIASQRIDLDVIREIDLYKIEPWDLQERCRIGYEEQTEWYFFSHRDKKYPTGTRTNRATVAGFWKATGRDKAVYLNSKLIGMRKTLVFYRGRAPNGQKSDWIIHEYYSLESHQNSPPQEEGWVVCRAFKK
# Method in brief: as §1
# [12] = biological target: T11, GST-VND7 NAC domain (Arabidopsis thaliana, UniProt Q9C8W9 9-158); conditions: protein: recombinant; tags: GST; chain copies: 2; dsDNA, one strand shown
# T11 sequence: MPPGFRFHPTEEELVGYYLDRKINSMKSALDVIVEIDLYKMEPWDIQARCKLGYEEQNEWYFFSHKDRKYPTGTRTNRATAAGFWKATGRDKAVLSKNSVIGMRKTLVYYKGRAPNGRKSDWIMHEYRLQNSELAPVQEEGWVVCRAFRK
# Method in brief: as §1
# [13] = biological target: GST-WRKY1(266-371) (Arabidopsis thaliana, UniProt Q9SI37 266-371); conditions: protein: recombinant; tags: GST; dsDNA, one strand shown
# Method in brief: as §1
# Chain of GST-WRKY1(266-371) (Q9SI37 266-371): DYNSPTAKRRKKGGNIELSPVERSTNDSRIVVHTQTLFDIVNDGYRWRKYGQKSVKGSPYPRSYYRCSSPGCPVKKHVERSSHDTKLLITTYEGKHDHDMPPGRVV
# Chain of GST-NTL6(1-168) (Q9SCK6 1-168): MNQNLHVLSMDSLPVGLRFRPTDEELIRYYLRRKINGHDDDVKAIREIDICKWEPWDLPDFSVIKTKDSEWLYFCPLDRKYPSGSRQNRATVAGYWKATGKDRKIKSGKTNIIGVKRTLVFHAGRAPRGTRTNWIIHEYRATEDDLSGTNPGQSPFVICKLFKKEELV
sequence,measurement,setting,value
CACGCTAG,binding signal,[1],0.389 E-score
same,binding signal,[2],0.115 E-score
same,binding signal,[3],0.101 E-score
same,binding signal,[4],0.426 E-score
same,binding signal,[5],0.0849 E-score
same,binding signal,[6],0.156 E-score
same,binding signal,[7],0.218 E-score
GCTAAGCA,binding signal,[8],0.411 E-score
same,binding signal,[6],0.0614 E-score
same,binding signal,[7],0.155 E-score
GCACGCGA,binding signal,[1],0.287 E-score
same,binding signal,[4],0.429 E-score
same,binding signal,[6],0.191 E-score
same,binding signal,[7],0.286 E-score
AGGTAAGG,binding signal,[8],0.27 E-score
same,binding signal,[2],0.101 E-score
same,binding signal,[4],0.0822 E-score
same,binding signal,[9],0.424 E-score
same,binding signal,[7],0.147 E-score
ATTGACCA,binding signal,[1],0.0698 E-score
same,binding signal,[3],0.072 E-score
same,binding signal,[10],0.107 E-score
same,binding signal,[4],0.0788 E-score
same,binding signal,[9],0.163 E-score
same,binding signal,[11],0.129 E-score
same,binding signal,[12],0.0794 E-score
same,binding signal,[13],0.482 E-score
ACGCCACG,binding signal,[1],0.382 E-score
same,binding signal,[2],0.147 E-score
same,binding signal,[3],0.14 E-score
same,binding signal,[10],0.0586 E-score
same,binding signal,[4],0.409 E-score
same,binding signal,[6],0.128 E-score
same,binding signal,[7],0.249 E-score
CACACGCC,binding signal,[1],0.396 E-score
same,binding signal,[2],0.207 E-score
same,binding signal,[3],0.124 E-score
same,binding signal,[10],0.145 E-score
same,binding signal,[4],0.428 E-score
same,binding signal,[6],0.134 E-score
same,binding signal,[7],0.119 E-score
TACGCGAA,binding signal,[1],0.268 E-score
same,binding signal,[3],0.0984 E-score
same,binding signal,[10],0.119 E-score
same,binding signal,[4],0.368 E-score
same,binding signal,[5],0.0761 E-score
same,binding signal,[6],0.185 E-score
same,binding signal,[7],0.416 E-score
TGAGGAAA,binding signal,[1],0.0937 E-score
same,binding signal,[8],0.106 E-score
same,binding signal,[6],0.105 E-score
same,binding signal,[9],0.429 E-score
same,binding signal,[7],0.172 E-score
GTCAACGA,binding signal,[11],0.0713 E-score
same,binding signal,[12],0.104 E-score
same,binding signal,[13],0.486 E-score
TTAGTCAA,binding signal,[2],0.12 E-score
same,binding signal,[10],0.107 E-score
same,binding signal,[4],0.0778 E-score
same,binding signal,[11],0.11 E-score
same,binding signal,[13],0.481 E-score
AATTTGAC,binding signal,[3],0.0892 E-score
same,binding signal,[10],0.237 E-score
same,binding signal,[11],0.0556 E-score
same,binding signal,[13],0.451 E-score
TAGGTCAA,binding signal,[3],0.077 E-score
same,binding signal,[10],0.145 E-score
same,binding signal,[11],0.0723 E-score
same,binding signal,[13],0.482 E-score
AGCTTGAC,binding signal,[1],0.0728 E-score
same,binding signal,[2],0.0936 E-score
same,binding signal,[4],0.065 E-score
same,binding signal,[5],0.0572 E-score
same,binding signal,[12],0.099 E-score
same,binding signal,[13],0.447 E-score
AGTCAACG,binding signal,[2],0.0747 E-score
same,binding signal,[4],0.0699 E-score
same,binding signal,[5],0.0565 E-score
same,binding signal,[6],0.114 E-score
same,binding signal,[11],0.115 E-score
same,binding signal,[13],0.494 E-score
